Values joined by “and” are separate entries in the source; they are usually repeats but may differ in a detail not shown here. Equal entries are not always repeated. Values without a mark were called inactive. Records with an inconclusive call do not appear. Some structures have more than one record in an assay (separate samples or runs), and their calls can disagree. Active and inactive are the calls of the source. Unless noted, the call rests on the fitted dose curve; in most records, active means well fitted curve in the direction sought with a large enough effect; inconclusive means small, poorly fitted or top-dose-only effect, or another doubt; inactive means no such curve, though single readings can be large; an effect the other way counts as inactive or inconclusive.
Tests used:
[1] = qHTS assay for environmental chemicals that activate the Aryl hydrocarbon Receptor (AhR) signaling pathway (AID 651777); conditions: 1A2-DRE human hepatoma cells, luciferase, 24 h; activation: hits give high values; further: nearly all actives have a fitted effect of over 15% in size; further: potency means the concentration at half of the fitted maximal effect; on activation: % of control where 0% means no effect
Procedure, shortened: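 Concentration–response screening used 1,200 1A2-DRE cells per well, 24 hr compound exposure (37 C, 5% CO2), and One-Glo luminescence as the AhR-driven CYP1A2 reporter signal.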

[2] = biological target: Peroxisome proliferator-activated receptor alpha (Homo sapiens) (UniProt Q07869); assay: qHTS assay for small molecule agonists of the peroxisome proliferator-activated receptor alpha (PPARalpha) signaling pathway (AID 651778); conditions: PathHunter PPARalpha complementation, chemiluminescence, 6 h; hits give high values; further: % of control where 0% means no effect
Procedure, shortened: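 Enzyme-fragment complementation assay in which ligand-bound PPARalpha translocates and forms an active enzyme that generates chemiluminescence. Cells were plated overnight, exposed to compound for 6 hr at 37 C, and then given detection reagent for 60 min at room temperature.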

[3] = biological target: Tumor necrosis factor (Homo sapiens) (UniProt P01375); assay: qHTS assay to identify small molecules that stimulate Tumor Necrosis Factor-alpha (TNF-alpha) secretion (AID 651757; active means well fitted curve in the direction sought with a large enough effect in the signal ratio; the % refers to the signal ratio; further: 0% is about no effect)
Procedure, shortened: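 Human monocytic THP-1 cells are plated, treated with compound and held at 37 C for 17 hrs. Labeled anti-TNF-alpha antibody mixture is then added; after 3 hr at room temperature, TR-FRET signal reports secreted TNF-alpha.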

[4] = biological target: Tyrosine-protein kinase Yes (Homo sapiens) (UniProt P07947); assay: qHTS for small molecule inhibitors of Yes1 kinase: Primary Screen (AID 686947);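 further: plate controls were DMSO with enzyme for no effect and no-enzyme DMSO wells for full effect; nearly all actives have a fitted effect of over 60% in size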
Procedure, shortened: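 ADP-Glo luminescence reports ADP formed by 4 nM Yes1 phosphorylating poly(E4Y) (0.3 mg/mL) with 0.1 mM ATP for 60 min at room temperature, following 20 min compound preincubation; normalised between DMSO wells with and without enzyme.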

[5] = qHTS for small molecule inhibitors of Yes1 kinase: Counter Assay (AID 686950);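 further: no kinase present so only ADP-Glo detection of a fixed ADP amount is tested; luminescence from ADP-Glo reporting ADP in a fixed ATP and ADP mixture; series mostly up to about 77 µM; 0% = DMSO wells with ATP plus ADP and -100% = ATP-only wells without ADP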
Procedure, shortened: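 No kinase present; 0.08 mM ATP + 0.02 mM ADP in 50 mM Tris pH 7.5, 10 mM MgCl2, 150 mM NaCl, 1 mM DTT; 20 min compound preincubation, 60 min RT, ADP-Glo luminescence, normalized to ATP/ADP (max) and ATP-only (min).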

[6] = biological target: Nuclear receptor ROR-gamma (Homo sapiens) (UniProt P51449); assay: qHTS assay for small molecule antagonists of the retinoid-related orphan receptor gamma (ROR-gamma) signaling pathway (AID 651802); further: nearly all actives have a fitted effect of over 60% in size; further: potency means the concentration at half of the fitted maximal effect
Procedure, shortened: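 Steps: cells dispensed; compound or DMSO transferred by pin tool; doxycycline added to induce the ROR response element-driven luciferase; plates held 16hr at 37C; ONE-Glo added and luminescence measured.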

[7] = qHTS assay to identify small molecules that stimulate interleukin-8 (IL-8) secretion (AID 651758; active means well fitted activation curve with a large enough effect in the signal ratio; the % refers to the signal ratio; further: 0% is about no effect)
Procedure, shortened: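 Compounds are added to THP-1 cells (2000 per well) and left 16 hrs at 37 C. A labeled anti-IL-8 antibody pair is then added, and IL-8 secretion is measured by time-resolved FRET after 1-3 hrs at room temperature.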

Chain of Tumor necrosis factor (Homo sapiens) (P01375 whole entry, looked up): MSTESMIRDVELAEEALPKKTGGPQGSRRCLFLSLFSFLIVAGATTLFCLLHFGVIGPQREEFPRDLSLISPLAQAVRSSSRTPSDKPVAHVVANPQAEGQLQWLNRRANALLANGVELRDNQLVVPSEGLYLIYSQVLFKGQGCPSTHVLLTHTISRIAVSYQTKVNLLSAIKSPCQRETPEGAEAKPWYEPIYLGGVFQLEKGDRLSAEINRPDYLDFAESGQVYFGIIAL
Chain of Peroxisome proliferator-activated receptor alpha (Homo sapiens) (Q07869 whole entry, looked up, the tested form may be a part): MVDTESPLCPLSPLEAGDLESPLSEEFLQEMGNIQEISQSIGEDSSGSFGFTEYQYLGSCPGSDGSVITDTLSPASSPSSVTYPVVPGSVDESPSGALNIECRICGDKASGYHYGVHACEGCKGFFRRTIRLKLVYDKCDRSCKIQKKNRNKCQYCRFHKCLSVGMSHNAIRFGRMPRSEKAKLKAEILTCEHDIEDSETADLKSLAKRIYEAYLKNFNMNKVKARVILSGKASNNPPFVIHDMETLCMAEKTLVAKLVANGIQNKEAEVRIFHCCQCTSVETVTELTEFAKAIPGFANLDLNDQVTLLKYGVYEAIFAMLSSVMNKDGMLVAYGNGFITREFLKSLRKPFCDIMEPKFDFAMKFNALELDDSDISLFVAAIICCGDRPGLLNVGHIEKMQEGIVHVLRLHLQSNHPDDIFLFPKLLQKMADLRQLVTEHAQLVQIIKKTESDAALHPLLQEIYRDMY
Chain of Nuclear receptor ROR-gamma (Homo sapiens) (P51449 whole entry, looked up): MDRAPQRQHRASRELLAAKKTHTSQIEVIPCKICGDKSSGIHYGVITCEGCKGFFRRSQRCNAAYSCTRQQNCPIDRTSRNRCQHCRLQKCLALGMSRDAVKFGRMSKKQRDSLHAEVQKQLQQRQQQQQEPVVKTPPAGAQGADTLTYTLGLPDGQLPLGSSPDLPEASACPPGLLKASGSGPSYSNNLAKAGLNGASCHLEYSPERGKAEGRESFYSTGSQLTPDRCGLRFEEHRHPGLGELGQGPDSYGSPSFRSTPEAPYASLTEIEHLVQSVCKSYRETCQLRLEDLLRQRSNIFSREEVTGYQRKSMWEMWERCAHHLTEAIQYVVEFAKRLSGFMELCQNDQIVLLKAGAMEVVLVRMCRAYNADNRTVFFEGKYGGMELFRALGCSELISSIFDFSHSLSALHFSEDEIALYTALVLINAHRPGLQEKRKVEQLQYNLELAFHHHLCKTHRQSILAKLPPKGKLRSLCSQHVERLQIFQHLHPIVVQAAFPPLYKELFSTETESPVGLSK
Chain of Tyrosine-protein kinase Yes (Homo sapiens) (P07947 whole entry, looked up): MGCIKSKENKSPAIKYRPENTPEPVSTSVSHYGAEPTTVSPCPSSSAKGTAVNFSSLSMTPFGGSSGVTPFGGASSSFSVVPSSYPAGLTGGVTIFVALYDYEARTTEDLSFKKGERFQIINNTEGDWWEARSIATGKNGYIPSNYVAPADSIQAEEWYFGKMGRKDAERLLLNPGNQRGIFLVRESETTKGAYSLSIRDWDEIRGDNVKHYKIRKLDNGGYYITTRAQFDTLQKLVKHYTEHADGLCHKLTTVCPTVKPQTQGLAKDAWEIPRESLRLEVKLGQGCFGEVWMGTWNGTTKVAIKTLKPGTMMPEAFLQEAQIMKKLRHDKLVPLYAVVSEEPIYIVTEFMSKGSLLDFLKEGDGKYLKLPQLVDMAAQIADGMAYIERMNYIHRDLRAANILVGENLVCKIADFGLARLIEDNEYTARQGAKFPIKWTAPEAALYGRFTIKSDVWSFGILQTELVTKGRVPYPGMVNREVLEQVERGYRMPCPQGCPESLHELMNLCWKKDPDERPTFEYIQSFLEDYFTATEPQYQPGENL

## O=C(Nc1ccccc1)c1cc([N+](=O)[O-])ccc1Cl
[1]
  Potency: 14.1 µM (active)
[2]
  max response: 0.605%

## CC1(C)S[C@@H]2[C@H](NC(=O)[C@H](N)c3ccccc3)C(=O)N2[C@H]1C(=O)O
[3]
  outcome: inactive
[1]
  activation: 0.371%
[2]
  max response: -1.69%

## O=C(O)[C@H](O)[C@@H](O)[C@H](O)[C@H](O)CO
[1]
  activation: -0.169%
[2]
  max response: -0.488%

## CC(C)OC(=O)c1cc(C(=O)OC(C)C)cc([N+](=O)[O-])c1
[1]
  activation: 4%
[2]
  max response: 0.0203%

## C=CCc1cccc(/C=N/NC(=O)CN2CCN(Cc3ccccc3)CC2)c1O
[4]
  outcome: inactive
[5]
  outcome: inactive

## Nc1ccc(O)c([N+](=O)[O-])c1
[1]
  activation: 4.17% and 0.649%
[2]
  max response: -1.01% and 0.176%

## O=C(O)/C=C\C(=O)O
[3]
  outcome: inactive
[2]
  max response: -3.33%
[6]
  Potency: inactive

## c1ccc2sc(SSc3nc4ccccc4s3)nc2c1
[3]
  outcome: inactive
[1]
  activation: -0.44% and 3.22%
[2]
  max response: -2.43% and -7.65%
[6]
  Potency: inactive

## Nc1cc(-c2ccncc2)c[nH]c1=O
[1]
  activation: -0.684%
[2]
  max response: -1.14%

## Oc1ccccc1O
[2]
  max response: -0.837%

## Nc1ccc(O)c(C(=O)O)c1
[1]
  activation: 0.023% and -1.58%
[2]
  max response: -9.31% and -0.252%
[6]
  Potency: inactive

## CN(C)c1ccc(N=NS(=O)(=O)O)cc1
[1]
  Potency: 70.8 µM (active)
  activation: 10.4%
[2]
  max response: -7.89% and -1.86%
[6]
  Potency: 5.96 µM (active)

## CN(C)CCC(c1ccc(Cl)cc1)c1ccccn1 (stereo unspecified)
[3]
  outcome: inactive
[1]
  activation: -0.109%
[2]
  max response: -7.82%
[6]
  Potency: inactive

## COc1cc(/C=C/C(=O)CC(=O)/C=C/c2ccc(O)c(OC)c2)ccc1O
[2]
  max response: -5.38%

## CCCCCCCCCCCCCCCC(=O)OC(C)C
[2]
  max response: 0.689%

## S=c1[nH]c2ccccc2s1
[7]
  Potency: inactive
[2]
  max response: -10.8% and -7.19%
[6]
  Potency: inactive

## CN1CC(=O)N/C1=N/C(=O)Nc1cccc(Cl)c1
[4]
  outcome: inactive
[5]
  outcome: inactive

From PubChem BioAssay (NCATS)
